Assay outcomes as filed in PubChem BioAssay.
Sampled rows, rich in hits. Any-hit rate of the full collection: about 3.2%.
HDAC3 inh: blocks human histone deacetylase 3; O15379; recombinant HDAC3, fluorogenic peptide/trypsin coupled, fluorescence; inhibition, % at 8.3 µM; 320,000 tested, 0.15% active; AID 2718; in the data active means inhibition above about 26%, passing the limit was not always enough
Target sequence (O15379 whole entry, looked up): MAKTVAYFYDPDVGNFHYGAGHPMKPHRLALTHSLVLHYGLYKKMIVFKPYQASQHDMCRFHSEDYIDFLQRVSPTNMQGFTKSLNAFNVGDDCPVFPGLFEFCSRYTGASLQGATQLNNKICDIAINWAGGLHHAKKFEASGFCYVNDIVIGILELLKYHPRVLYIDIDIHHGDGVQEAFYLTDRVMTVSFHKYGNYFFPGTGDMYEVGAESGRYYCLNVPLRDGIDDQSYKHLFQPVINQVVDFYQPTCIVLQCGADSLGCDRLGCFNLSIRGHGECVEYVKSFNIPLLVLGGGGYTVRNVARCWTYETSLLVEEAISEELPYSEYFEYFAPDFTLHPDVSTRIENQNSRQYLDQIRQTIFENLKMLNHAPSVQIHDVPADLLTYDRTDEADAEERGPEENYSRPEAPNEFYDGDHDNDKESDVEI
CHT allo act: allosteric activators of human choline transporter CHT; CHT-expressing cells, membrane potential dye, choline EC20; hits give high values; LV-AA mutant CHT in HEK293 cells; 310,000 tested, 0.49% active; AID 488977; B-score at 10 µM; Q9GZV3;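 active means initial fluorescence not abnormally high and integrated response B-score, plate-corrected, over 3 SD above library mean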
CHT block: inhibits the human high affinity choline transporter. 310,000 tested, 0.86% active. AID 488975. CHT-expressing cells, membrane potential dye, choline response; hits give low values. Q9GZV3. B-score at 10 µM;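 active means B-score over 3 SD under the library average, and starting fluorescence ratio not unusually high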;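 further: choline stimulus applied at its EC90 after an EC20 pre-addition; B-score computed on integrated fluorescence ratio after choline addition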
TMEM16A act: activates or potentiates the mouse TMEM16A chloride channel; B-score at 10 µM; AID 623877; HEK293 TMEM16A/YFP-H148Q/I152L, iodide quench fluorescence; hits give low values; 340,000 tested, 0.3% active;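 active means fluorescence-ratio B-score plate-corrected deviation score at least 3 library SD below zero, with starting fluorescence score within 5 deviations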;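 further: channel opened by trigger with iodide after compound preincubation; score built on the fluorescence ratio of max minus min over baseline; more negative score means more quench and so TMEM16A activation or potentiation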
PHOSPHO1 block: blocks human PHOSPHO1 phosphatase activity; 290,000 tested, 1.1% active; recombinant PHOSPHO1, absorbance phosphatase assay; inhibition, % at 13.3 µM; in the data active means inhibition above about 60%
Target sequence (Q8TCT1 whole entry, looked up): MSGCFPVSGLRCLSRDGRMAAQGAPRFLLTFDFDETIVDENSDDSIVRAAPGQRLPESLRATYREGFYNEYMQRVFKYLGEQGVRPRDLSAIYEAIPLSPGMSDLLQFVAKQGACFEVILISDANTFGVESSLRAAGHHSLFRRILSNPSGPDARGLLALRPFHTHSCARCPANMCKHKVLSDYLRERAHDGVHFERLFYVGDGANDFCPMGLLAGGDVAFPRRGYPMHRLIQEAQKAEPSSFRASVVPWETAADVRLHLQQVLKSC
ANO1 block: mouse TMEM16A channel inhibition, primary screen. Q8BHY3. HEK293 TMEM16A/YFP iodide influx fluorescence, ionomycin. normalized B-score (activity score, 25-100; higher = stronger inhibition) at 10 µM. 310,000 tested, 1.2% active;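 active means ratio plate-corrected score three or more library SD toward inhibition, starting fluorescence score within five deviations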;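 further: score derived from kinetic fluorescence span divided by baseline fluorescence per well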
CHT block conf: human CHT inhibition, confirmatory screen | shares compounds with CHT block | CHT-expressing cells, choline membrane potential dye; LV-to-AA substituted CHT, HEK293 cells | CHT activity remaining % of control (hits give low values), % at 10 µM | 2,400 tested, 70% active;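 active means choline transporter activity left, mean of duplicates at 10 µM, below buffer-only control mean minus 3 SD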;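 further: depolarization triggered by choline at its EC90 following an EC20 pre-addition; 0% = hemicholinium-3 full block and 100% = buffer-only control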
HEK293 CHT ctr: counter-screen for CHT inhibitors: effect in parental HEK293 cells. membrane potential dye, choline response; active = decrease or increase beyond buffer ±3SD. shares compounds with CHT block. membrane potential ratio readout (active if shifted either direction beyond buffer ±3SD; no single direction) at 10 µM. 2,400 tested, 4% active. AID 493222;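 further: parental cells lack the transporter so any hit is non-specific; ratio is peak minus trough fluorescence over baseline after EC90 choline challenge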
CHT activ conf: confirmation of human choline transporter (CHT) activators | shares compounds with CHT allo act | CHT-expressing cells, membrane potential dye fluorescence (FDSS); % of choline EC20–EC90 response window; HEK293 expressing CHT LV-AA mutant; choline added at its EC20 | activation, % at 10 µM | 2,500 tested, 91% active;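 active means primary screen active, with duplicate mean activation above negative control mean plus 3 SD, cut at about 11% in these data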
HEK293 MP dye: CHT activator counter-screen hit in parental HEK293 cells; shares compounds with CHT allo act; 2,500 tested, 62% active; membrane potential dye fluorescence (FDSS); measured after EC20 choline addition; ratio readout change at 10 µM, hits read low; AID 623908;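 active means duplicate-averaged ratio beyond 3 SD from buffer wells, up or down, though filed actives are nearly all decreases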
TMEM16A reconf: re-confirmation of mouse TMEM16A chloride channel inhibitors. shares compounds with ANO1 block. HEK293 TMEM16A/YFP-H148Q, iodide quench fluorescence; ionomycin added to raise cell calcium. inhibition, % at 10 µM. 2,300 tested, 39% active. AID 652189;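 active means mean duplicate percent inhibition, scaled so buffer wells are 0 and the reference blocker 100, over three buffer SD above buffer mean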
HEK293 Ca mobil: calcium mobilization counter-screen hit for TMEM16A inhibitor series; calcium response (% of ionomycin), % at 10 µM; TMEM16A/YFP HEK293, Fluo4 calcium mobilization; shares compounds with ANO1 block; 2,300 tested, 2% active; AID 652231;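 active means duplicate-averaged calcium signal over 20% of the ionomycin maximum, relative to buffer baseline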;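 further: each well's signal is peak minus trough fluorescence divided by its pre-addition baseline; 0% = buffer wells and 100% = ionomycin wells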
Parental YFP cnt: counter-screen for TMEM16A inhibitors: effect in parental YFP-HEK293 cells; shares compounds with ANO1 block; AID 652233; 2,300 tested, under 10 active; iodide YFP quench, ionomycin; YFP ratio F(max-min)/F0 at 10 µM;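 active means yellow fluorescent protein signal ratio exceeding the buffer control mean by over 5 SD of those controls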;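 further: ratio is mean of duplicate wells from kinetic YFP trace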
ClC-1 rat inh: rat ClC-1 inhibition, TMEM16A specificity screen | 2,300 tested, under 10 active | shares compounds with ANO1 block | AID 652236 | ratio percent, % at 10 µM | CHO ClC-1-YFP, iodide influx fluorescence quench; iodide control reads 0, buffer control 100;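 active means duplicate-mean ratio percent above the mean of iodide-only control wells, which defines zero, plus 5 of their SD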;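 further: higher percent means stronger block of ClC-1 iodide influx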
Numbers without * were called inactive; i = inactive; x = not tested or not shown; ! = repeats disagree.

SMILES | HDAC3 inh | CHT allo act | CHT block | TMEM16A act | PHOSPHO1 block | ANO1 block | CHT block conf | HEK293 CHT ctr | others
CCCCn1c(O)c(C(C)=NCc2ccco2)c(=O)[nH]c1=O | -1.3 | i | i | i | 31.6 | i | x | x
CCOc1cc2c(cc1OCC)-n1cccc1C(c1ccc(C)cc1C)NC2 (stereo unspecified) | 9.5 | i | i | i | 46.3 | i | x | x
CC(C)OC(=O)c1c(N)n(CC2CCCO2)c2nc3ccccc3nc12 (stereo unspecified) | -42.4 | i | i | i | 9.7 | i | x | x
COC(=O)C1=C(c2ccccc2OCc2ccccc2)C[C@@H]2CC[C@H]1N2C(=O)NCCOc1ccc(OC)cc1 | -2.1 | x | x | i | x | x | x | x
CCCC(=O)NC(Oc1ccccc1Cl)C(Cl)(Cl)Cl (stereo unspecified) | 1.0 | i | -5.05* | i | 22.9 | i | i | i
O=c1cccc2n1CC1CC2CN(Cc2cccc(Cl)c2Cl)C1 (stereo unspecified) | 1.0 | i | -5.39* | i | -2.2 | i | 64.8%* | i
COc1cccc(C(=O)C2CCCN(Cc3ccon3)C2)c1 (stereo unspecified) | 4.5 | i | i | i | 14.6 | i | x | x
O=C(NC(Oc1ccccc1)C(Cl)(Cl)Cl)c1ccccc1 (stereo unspecified) | -9.6 | i | i | i | 20.3 | i | x | x
Cc1cccc(NP(=O)(Oc2ccccc2F)Oc2ccccc2F)c1 | 19.6 | i | i | i | -9.7 | i | x | x | CHT activ conf=22.6*;HEK293 MP dye=i
Cc1cc(C)c2c(ccc3cccc[n+]32)c1 | -0.2 | 6.31* | i | i | x | i | x | x | CHT activ conf=72.1*;HEK293 MP dye=-55.1*
COP(=O)(NC(=O)C(Cl)(Cl)Cl)OC | -0.3 | i | i | i | 28.1 | i | x | x
Cc1cccc(C(O)(C(=O)O)c2ccccc2)c1 (stereo unspecified) | x | x | x | i | x | x | x | x
COC(=O)C1=C(c2cc3ccccc3o2)C[C@@H]2CC[C@H]1N2C(=O)N1CCCC1 | 0.9 | i | -6.2* | i | x | i | 64.8%* | i
CCC1(CCO)C(=O)NC(=S)NC1=O | x | x | x | i | x | x | x | x
CCOc1cc(/C=C2/C(=O)NC(=O)N(c3ccc(CC)cc3)C2=O)ccc1OC(=O)c1cccs1 | 4.4 | i | -6.63* | i | 27.0 | i | 59.1%* | i
Cc1ccc2occ(CN3CC4CC(C3)c3cccc(=O)n3C4)c(=O)c2c1 (stereo unspecified) | 4.9 | i | i | i | -2.2 | i | x | x
CN(C)C1(CNC(=O)c2cc(S(=O)(=O)N3CCOCC3)c(Cl)cc2Cl)CCCCC1 | -2.9 | i | i | i | x | i | x | x
C[C@]12CC[C@H](O)C[C@@H]1CC[C@@H]1[C@@H]2CC[C@]2(C)[C@@H](C(=O)O)C[C@@H]12 | -4.4 | i | -13.7* | i | x | i | i | i
c1ccc2c(CN3CCCCCCC3)c[nH]c2c1 | -1.9 | i | -10.5* | i | 18.4 | i | 2.7%* | i
COC(=O)C1=C(c2cc3ccccc3o2)C[C@@H]2CC[C@H]1N2C(=O)N1CCCCC1 | 4.0 | i | i | i | x | i | x | x
S=C1CN=C(c2ccccc2)c2cc(Cl)ccc2N1 | 1.4 | i | i | i | -1.9 | i | x | x
O=C(O)C1(Br)CC12c1ccccc1-c1ccccc12 (stereo unspecified) | x | x | x | i | x | x | x | x
COc1ccc(OCCSc2nnnn2C2CCCCC2)cc1 | -6.5 | i | -11.5* | i | 1.0 | i | i | i
C[N+](C)(C)CCOC(=O)CBr | 1.6 | i | -8* | i | x | i | -8.4%* | i
CC1=CC2/C=C(\C)CCC(O)C(O)/C=C/C(=O)C23C(=O)NC(CC(C)C)C3C1C (stereo unspecified) | -0.3 | i | -6.53* | i | 47.7 | i | 24.1%* | i
SMILES | HDAC3 inh | CHT allo act | CHT block | TMEM16A act | PHOSPHO1 block | ANO1 block | CHT block conf | HEK293 CHT ctr | others
CCC(=NCCc1c[nH]c2ccccc12)c1c(O)n(C)c(=O)n(C)c1=O | 4.2 | i | -5.71* | i | 21.0 | 100* | i | i | TMEM16A reconf=19.0%*;HEK293 Ca mobil=i;Parental YFP cnt=-0.974;ClC-1 rat inh=-26.0
COc1cc(/C=C2/C(=O)NC(=O)N(c3ccccc3)C2=O)ccc1O | -7.2 | i | i | i | 8.6 | i | x | x
Nc1c(C(=O)OC2CCCCC2)c2nc3ccccc3nc2n1CC1CCCO1 (stereo unspecified) | -116.5 | i | -8.64* | i | 8.5 | 100* | 50.7%* | i | TMEM16A reconf=i;HEK293 Ca mobil=i;Parental YFP cnt=-1.13;ClC-1 rat inh=-4.0
Cc1sc2ccccc2c1CC1=NCCN1 | -8.1 | 7.8* | i | i | x | i | x | x | CHT activ conf=45.8*;HEK293 MP dye=-50*
C=CCn1c(O)c(C(CC)=NC(C)c2ccccc2)c(=O)[nH]c1=O (stereo unspecified) | 1.1 | i | -4.99* | i | 26.7 | i | 48.8%* | i
CCCc1nc2ccc(Br)cc2c(=O)n1-c1ccc([N+](=O)[O-])c(C(F)(F)F)c1 | -3.8 | i | i | i | -13.9 | 100* | x | x | CHT activ conf=1.6;HEK293 MP dye=i
